Assay outcomes deposited in PubChem BioAssay by National Center for Advancing Translational Sciences (NCATS).
RE007 growth inh: less growth of the S. pombe RE007 Vpr strain | S. pombe RE007 Vpr strain, BacTiter-Glo ATP luminescence, 24 h | Potency, µM (titrated, usually from 92.2 µM), inactives show at the top dose activity change, negative = less growth, usual class: inhibitors | actives 0.21% (n = 360,000); active means well fitted falling curve with a large enough effect; inconclusive means small, poorly fitted or top-dose-only effect; inactive means no such curve, though single readings can be large or run the other way; further: potency means the concentration at half of the fitted maximal effect; on the % scale 0 is the no-effect control and ±100 the full control effect; nearly all actives have a fitted effect of over 50% in size
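Fission yeast RE007 carrying one integrated HIV-1 vpr copy, seeded at OD 0.01 in PMG+AL medium with 23 nL pinned compound. Grown 24 h at 30 degrees; viability read by BacTiter-Glo luminescence after 5 min.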
FBPA Giardia inh: inhibitors of Giardia lamblia fructose-1,6-bisphosphate aldolase; A8B2U2; purified Giardia FBPA; Potency, µM (doses to about 59.6 µM), without a hit: top-dose activity, negative = inhibition, hits mostly inhibitors; actives 0.71% (n = 290,000); AID 2451; further: potency means the concentration at half of the fitted maximal effect; on the % scale 0 is the no-effect control and ±100 the full control effect; nearly all actives have a fitted effect of over 55% in size
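40 nM FBPA preincubated 10 min at RT with compound (up to 57.5 uM final), then substrate plus GAPDH/TPI/NAD/arsenate coupling and diaphorase/resazurin added. Fluorescence read after 20 min at RT, 525/598 nm.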
Shiga inhibitor: blocks Shiga toxin action in Vero cells | Vero cells, Shiga toxin protein synthesis inhibition reporter | inhibition, % at 38.7 µM | actives 9.2% (n = 290,000) | AID 2315; in the data active means inhibition mostly above about 28%, no sharp cut-off; inactive means mostly below about 43%; further: 0% is about no effect
Cycloheximide cs: affects cycloheximide protein synthesis inhibition readout, counter-screen. cell reporter, cycloheximide protein synthesis inhibition counterscreen. max response, %. actives 12% (n = 300,000); in the data active means max response mostly above about 13%, no sharp cut-off; inactive means mostly below about 14%; further: read at 38.3 µM for the half of the compounds with a filed dose; 0% is about no effect
Tb PYK inh: blocks Trypanosoma brucei pyruvate kinase; Potency, µM (series often up to 76.8 µM), inactives show at the top dose activity, negative = inhibition, actives largely listed as inhibitors; AID 624173; actives 0.12% (n = 410,000); TbPYK enzyme, Kinase-Glo Plus ATP luminescence, 45 min; Q57TT1; further: potency means the concentration at half of the fitted maximal effect; on the % scale 0 is the no-effect control and ±100 the full control effect; nearly all actives have a fitted effect of over 50% in size
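Glycolytic pyruvate kinase of T. brucei was incubated with substrate, test compound and 130 uM ADP for 45 minutes at room temperature. Luminescent Kinase-Glo Plus signal was measured after 10 minutes.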
LmPK inhibitor: blocks Leishmania mexicana pyruvate kinase activity. actives 0.37% (n = 290,000). Potency, µM (doses to about 57.5 µM), for inactives: at the highest dose activity change, negative = inhibition, hits mostly inhibitors. Q27686. AID 1721. purified LmPK, Kinase-Glo ATP luminescence, 1 h; further: potency means the concentration at half of the fitted maximal effect; on the % scale 0 is the no-effect control and ±100 the full control effect
Target sequence (Q27686 whole entry, looked up): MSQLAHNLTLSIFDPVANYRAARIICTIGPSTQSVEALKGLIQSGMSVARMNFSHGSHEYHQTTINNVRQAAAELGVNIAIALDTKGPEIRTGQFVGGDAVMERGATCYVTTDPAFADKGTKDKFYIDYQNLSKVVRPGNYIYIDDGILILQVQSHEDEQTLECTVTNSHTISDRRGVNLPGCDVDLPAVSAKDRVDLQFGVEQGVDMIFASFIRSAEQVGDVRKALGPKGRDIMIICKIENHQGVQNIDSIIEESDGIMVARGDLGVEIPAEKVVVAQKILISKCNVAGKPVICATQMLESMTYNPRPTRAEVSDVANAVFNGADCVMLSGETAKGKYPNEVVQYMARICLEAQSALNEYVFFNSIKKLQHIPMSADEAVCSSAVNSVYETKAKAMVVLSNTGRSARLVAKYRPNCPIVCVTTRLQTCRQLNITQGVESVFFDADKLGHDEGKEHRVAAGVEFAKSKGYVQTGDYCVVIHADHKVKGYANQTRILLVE
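In 50 mM imidazole pH 7.2 with 7 mM MgCl2, LmPK (0.1 nM) turned over PEP (0.5 mM) and ADP (0.1 mM) for 1 h at room temperature. Luciferase read-out of ATP.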
* marks the source's active call; other numbers are inactive results; ? = inconclusive; nt = no result shown; + = active, no number; [ ] = remark or other dose. Many of the other results were omitted from the sample, so hits are more common in it than they were. Unless noted, the call rests on the fitted dose curve; in most records, active means well fitted curve in the direction sought with a large enough effect; inconclusive means small, poorly fitted or top-dose-only effect, or another doubt; inactive means no such curve, though single readings can be large; an effect the other way counts as inactive or inconclusive.

SMILES | RE007 growth inh | FBPA Giardia inh | Shiga inhibitor | Cycloheximide cs | Tb PYK inh | LmPK inhibitor
C[C@@H]1CN2[C@H](c3ccc(Br)cc3)[C@H](C)CC[C@H]2C(=O)O1 | nt | -1%[12.9 µM] | nt | nt | nt | nt
CN(c1ncccc1CNc1nc(Nc2ccc3c(c2)CC(=O)N3)ncc1C(F)(F)F)S(C)(=O)=O | nt | nt | nt | nt | 1% | nt
Cc1cc(NC(=O)CCC2CCCCC2)no1 | 11% | 2% | 61* | 25* | -4% | 1%
Cc1oc(C(C)(C)C)c(CN2CCOCC2)c1C(=O)O | 3% | -9% | -4 | 2 | -1% | -4%
Cc1ncc(N=Nc2ccc(F)cc2)c(-c2ccc(Cl)cc2)n1 | -6% | 0% | -4 | -3 | -8% | 4%
Cc1nnc2ccc(-c3ccc(NC(=O)c4ccco4)cc3)nn12 | 39% | -5% | 71 | 14* | 4% | 11%
Cc1ccc(Cl)c(OCC(=O)NC2CCN(Cc3ccccc3)CC2)c1 | -24% | nt | nt | nt | 3% | nt
O=C(Nc1ccc(Cl)cn1)c1cccc(S(=O)(=O)N2CCCC2)c1 | 3% | 1% | 41* | 14* | -5% | 7%
O=C(Nc1ccc(F)cc1F)Nc1sccc1-c1nc2ccccc2s1 | 1% | ? | 17 | 3 | 0% | 11%
Cc1cc2sc3ccccc3c(=O)c2c(C)c1O | -12% | -9% | 85* | 71* | -14% | 2%
CCCC(=O)Nc1nc(-c2ccc3c(c2)OCCO3)cs1 | -12% | -7% | 93* | 40* | -4% | 0%
c1ccc(-c2nc3ccccc3o2)nc1 | 0% | 5% | 51* | 42* | 2% | -23%
CC1CCC(NC(=O)COC(=O)CCC(=O)c2ccc(Cl)s2)CC1 (stereo unspecified) | 18% | nt | nt | nt | -1% | nt
Cc1cc(C)cc(NC(=O)C2CCCN(c3nnc(C)c4c(C)n(-c5ccccc5)nc34)C2)c1 (stereo unspecified) | nt | nt | nt | nt | 0% | nt
CCC(C(=O)O/N=C(\N)c1cccc(C)c1)c1ccccc1 (stereo unspecified) | -7% | 1% | 115 | 24* | -5% | -8%
CN1CCN(S(=O)(=O)c2ccc(NC(=S)NC(=O)c3ccc(Cl)cc3)cc2)CC1 | 8% | -4% | 52 | 23* | -6% | 0%
COc1ccc(CNCC(O)COc2ccc3[nH]c(=O)ccc3c2)cc1OC (stereo unspecified) | nt | nt | nt | nt | -6% | nt
COC(=O)N/N=C/c1cn(CCOc2ccccc2)c2ccccc12 | -7% | -6% | 78* | 46* | 1% | 1%
CCCCC(CC)CNC(=O)Cc1ccc(-n2c(=O)[nH]c3ccccc3c2=O)cc1 (stereo unspecified) | nt | nt | nt | nt | 1% | nt
CCOc1ccc(NC(=O)CCc2c(C)nn(-c3ccc(N4CCCCC4)nn3)c2C)cc1 | -6% | nt | 45* | 27* | -2% | -9%
O=C(Nc1ccc(Cl)cc1)N1CCC(c2nc(-c3ccccc3Cl)no2)CC1 | -11% | 6% | 10 | 15 | 2% | 8%
COc1ccccc1CNC(=O)C[C@H]1CC[C@@H]2[C@H](COC[C@H](O)CN2Cc2ccc3c(c2)OCO3)O1 | -4% | nt | nt | nt | nt | nt
CCCCSc1cc(C)nc(N)n1 | 4% | -2% | 54* | 31* | -12% | -4%
COCc1cccc(-c2csc(C(C)(O)c3cccc(F)c3)n2)c1 (stereo unspecified) | 19% | nt | nt | nt | -2% | nt
O=C(NCc1ccc(F)cc1)c1cc(-c2cccs2)on1 | 8% | 1% | 25 | 26* | -5% | 6%
SMILES | RE007 growth inh | FBPA Giardia inh | Shiga inhibitor | Cycloheximide cs | Tb PYK inh | LmPK inhibitor
COc1cccc(C(=O)Nc2nnc(-c3ccccc3)s2)c1 | -9% | -5% | 112* | 33* | 2% | 3%
COc1cccc(C(=O)Nc2ccc(C(=O)NCC(C)C)cc2)c1 | 7% | 3% | 12 | -5 | -9% | 3%
Cc1ccc2nc3cc([N+](=O)[O-])cc([N+](=O)[O-])c3cc2c1 | ? | -16% | 134* | 68* | -3% | -1%
Nc1nc2ccccc2nc1N | -26% | 0% | 28* | 14* | 3% | -10%
Cc1cccc(COc2ccc(/C=C3/C(=O)N(C)C(=S)N3C)cc2)c1 | -14% | 0% | nt | 2 | -15% | -1%
Cc1ccc(NC(=O)N2CCC(CN3CCC(C)CC3)CC2)cc1F | nt | nt | nt | nt | -4% | nt
COC(=O)c1cc(NC(=O)Nc2cccc(Cl)c2)ccc1Cl | 0% | -8% | 73 | 22* | -10% | 1%
Cc1ccc(CSc2nnc(SCC(=O)N/N=C/c3ccc(C(=O)O)cc3)s2)cc1 | -10% | 15% | 37 | 13* | 0% | -2%
COc1ccc2c(Cl)c(-c3nnc4n3CCCCC4)sc2c1 | -22% | 11% | 34 | 25* | -6% | 10%
CCc1ccc(-c2[nH]c3c(c2-c2sc(C)c(C(=O)OC)c2O)c(=O)n(C)c(=O)n3C)cc1 | nt | nt | nt | nt | -4% | nt
S=C(NCc1ccccc1)NNc1ccccc1 | -20% | ? | 12 | -4 | -1% | 6%
CC(=O)N1CC(=O)N=C1SCC(=O)Nc1nc(-c2ccccc2)c(-c2ccccc2)s1 | 1% | 2% | 20 | 7 | -8% | 0%
Cc1cccc(CCNCc2c(C(=O)O)c(C)n(-c3ccccc3)c2C)c1 | 6% | -5% | 1 | -1 | 0% | 4%
CC(C)c1ccccc1NC(=O)C1CC(=O)N(C2CCCC2)C1 (stereo unspecified) | 0% | 14% | -12 | -1 | 2% | 2%
Clc1ccc(-c2cc(CSc3cccc(Cl)c3)on2)cc1 | -10% | -5% | 3 | -1 | -1% | -2%
CCc1ccc(NC(=O)CCc2c(C)nn(-c3ccc(N4CCCCC4)nn3)c2C)cc1 | -3% | 5% | 81* | 49* | 0% | 10%
O=C(NOC(=O)c1c(F)cccc1Cl)c1ccc(Cl)c(Cl)c1 | 5% | 1% | 46* | 30* | 0% | 2%
CC(C)CC(O)(c1ccccc1)C(CN1CCOCC1)c1ccccc1 (stereo unspecified) | 1% | -27% | 18 | 20* | 1% | -6%
Cc1ccc(Cn2c(C(=O)O)c(CNCc3ccccc3Cl)c3ccc(C)cc32)cc1 | nt | nt | nt | nt | -10% | nt
O=c1c2ccccc2nc(SCc2nc3ccccc3s2)n1Cc1ccco1 | 11% | 0% | -2 | 3 | 3% | 7%
O=c1cc(CNc2cc(Cl)ccc2Cl)nc2sccn12 | -12% | -17% | 28 | 29* | 1% | 3%
CCCCCC#CC[C@@H](O)/C=C/C=C/C=C\[C@@H](O)CCCC(=O)O | nt | 3% | nt | nt | nt | nt
CCn1cc(C=C2C(=O)c3ccccc3C2=O)c2ccccc21 | 5% | -4% | -13 | 12* | -1% | -4%
